Bioassay records deposited in PubChem BioAssay by National Center for Advancing Translational Sciences (NCATS).
BLM helicase inh-1 – qHTS Assay for Inhibitors of Bloom's syndrome helicase (BLM) | actives 0.2% (n = 350,000) | RecQ-like DNA helicase BLM (Homo sapiens), P54132 | Potency, µM (highest dose often 56.1 µM), for the others: at the highest dose activity change, negative = inhibition, actives largely listed as inhibitors | recombinant BLM DNA unwinding, fluorescence dequenching;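 further: plate controls were vehicle for no effect and no enzyme for full effect; nearly all actives have a fitted effect of over 35% in size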
WRN helicase inh-1 – qHTS for Inhibitors of WRN Helicase; WRN helicase unwinding, fluorescent forked duplex, kinetic; Potency, µM (top dose mostly 114 µM), for inactives: at the highest dose activity change, negative = inhibition, most hits filed as inhibitors; actives 0.46% (n = 360,000); further: on the % scale 0 is the no-effect control and ±100 the full control effect; nearly all actives have a fitted effect of over 55% in size
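Kinetic fluorescence helicase assay: unwinding of a quenched forked DNA duplex (100 nM final) with 2 mM ATP final raises red fluorescence (525/598 nm). Compounds sat 15 min at room temperature with 20 nM WRN beforehand.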
ERG Ets-DNA blk – qHTS for Small Molecule Inhibitors of the ERG Ets/DNA interaction. fluorescence polarization, His-ERG Ets domain / labelled DNA. Potency, µM (series often up to 76.9 µM), for the others: at the highest dose FP activity, negative = inhibition, usual class: inhibitors. actives 0.028% (n = 370,000). AID 624246, 2012; active means well fitted inhibition curve with a large enough effect in the polarisation, with a control signal flat; inconclusive means small, poorly fitted or top-dose-only effect, or effect the other way, or a change in a side signal; inactive means no such curve, though single readings can be large or run the other way; the % refers to the polarisation;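 further: polarization taken with two DNA probes labelled with fluorescein and Texas red; % of control where 0% means no effect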
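His-tagged ERG Ets domain (1 uM in the protein solution; 300mM KCl, 50mM Tris-HCl, 1mM EDTA, 1mM DTT, pH 7.5) received compound, then a probe mix of 5 nM fluorescein-DNA and 100nM Texas-615-DNA. Fluorescence polarization was read for both dyes.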
GCN5L2 inh – qHTS Assay for Inhibitors of GCN5L2. Histone acetyltransferase KAT2A (Homo sapiens), Q92830. GCN5L2 HAT assay, ThioGlo1 CoA-SH fluorescence. Potency, µM (doses to about 58.9 µM), for inactives: top-dose activity change, negative = inhibition, actives largely listed as inhibitors. actives 0.21% (n = 390,000); further: on the % scale 0 is the no-effect control and ±100 the full control effect
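GCN5L2 (20 nM) in 50mM HEPES pH 7.5, 0.1mM EDTA, 0.01% Tween-20 preincubated 15 min with compounds at room temperature. Reaction started with H3(1-25) 75uM, acetyl-CoA 70uM, ThioGlo1 50uM; CoA-thiol fluorescence (Ex340/Em540) read at 0 and 20 min.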
APEX1 inh – qHTS Assay for Inhibitors of the Human Apurinic/apyrimidinic Endonuclease 1 (APE1); DNA repair nuclease/redox regulator APEX1 (Homo sapiens), P27695; recombinant APE1, TAMRA/BHQ-2 abasic DNA cleavage fluorescence; Potency, µM (top dose mostly 65.8 µM), inactives show top-dose activity change, negative = inhibition, usual class: inhibitors; actives 0.35% (n = 350,000); AID 2517, 2012;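 further: plate controls were vehicle for no effect and reference inhibitor for full effect; nearly all actives have a fitted effect of over 55% in size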
Target sequence (P27695 whole entry, looked up): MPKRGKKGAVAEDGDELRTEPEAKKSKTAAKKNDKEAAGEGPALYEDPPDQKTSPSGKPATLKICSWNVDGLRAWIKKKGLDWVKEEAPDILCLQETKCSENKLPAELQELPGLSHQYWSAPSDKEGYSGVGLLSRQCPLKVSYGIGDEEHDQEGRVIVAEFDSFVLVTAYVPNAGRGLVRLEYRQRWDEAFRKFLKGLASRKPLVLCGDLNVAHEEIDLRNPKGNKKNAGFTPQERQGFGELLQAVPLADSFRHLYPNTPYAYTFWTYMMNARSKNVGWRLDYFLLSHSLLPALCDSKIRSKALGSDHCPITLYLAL
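APE1 at 0.75 nM preincubated 15 min at room temperature with compound. Reaction then started with 50 nM double-stranded THF-abasic substrate labelled with TAMRA/BHQ-2, and 525/598 nm fluorescence read kinetically. Activity taken as third-minus-first read difference, normalized to DMSO and NSC13755 controls.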
RECQ1 helicase – qHTS Assay for Inhibitors of RecQ-Like Dna Helicase 1 (RECQ1); actives 0.54% (n = 240,000); ATP-dependent DNA helicase Q1 (Homo sapiens), P46063; RECQ1 DNA unwinding, red fluorescence kinetic read; Potency, µM (doses to about 57.3 µM), without a hit: top-dose activity, negative = inhibition, actives largely listed as inhibitors; AID 2549, 2010;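 further: plate controls were vehicle for no effect and no enzyme for full effect; nearly all actives have a fitted effect of over 30% in size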
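RECQ1T1 50 nM; forked duplex (20 bp + 30-nt ss tails) 200 nM, ATP 2 mM final; pH 8.0, 2 mM MgCl2, 2.5 ug/ml poly(dI-dC); 15 min compound preincubation; discontinuous kinetic read over 2 h at RT.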
WRN helicase inh-2 – qHTS for Inhibitors of WRN Helicase: Confirmatory Assay for Cherry-picked Compounds; shares compounds with WRN helicase inh-1; WRN helicase DNA unwinding, fluorescence kinetic; Potency, µM (highest dose often 57.1 µM), for inactives: at the highest dose activity, negative = inhibition, actives largely listed as inhibitors; actives 63% (n = 610); further: nearly all actives have a fitted effect of over 65% in size
TO displacement – qHTS for Inhibitors of WRN Helicase: Thiazole Orange DNA Binding Counterscreen | shares compounds with WRN helicase inh-1 | thiazole orange DNA binding displacement, fluorescence | Potency, µM (series often up to 57.1 µM), inactives show top-dose activity change, negative = inhibition, actives largely listed as inhibitors | actives 10% (n = 610);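 further: drop in dye fluorescence marks compound binding to DNA; on the % scale 0 is the no-effect control and ±100 the full control effect; nearly all actives have a fitted effect of over 60% in size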
BLM helicase inh-2 – qHTS for Inhibitors of WRN Helicase: BLM Helicase Counterscreen for WRN Inhibitors | shares compounds with WRN helicase inh-1 | AID 720503, 2013 | Potency, µM (series often up to 57.1 µM), for the others: at the highest dose activity change, negative = inhibition, actives largely listed as inhibitors | Recombinant BLM helicase DNA unwinding, red fluorescence | actives 60% (n = 610); further: nearly all actives have a fitted effect of over 60% in size
* marks the source's active call; other numbers are inactive results; [ ] = dose if it differs, or a comment. Only some compounds are listed: those with a hit (about 0.88% of all), similar ones and a draw of the others. Unless noted, the call rests on the fitted dose curve; in most records, active means well fitted curve in the direction sought with a large enough effect; inconclusive means small, poorly fitted or top-dose-only effect, or another doubt; inactive means no such curve, though single readings can be large; an effect the other way counts as inactive or inconclusive. Potency means the concentration at half of the fitted maximal effect.

`ClCC(Cl)Cl` gave APEX1 inh 0% and RECQ1 helicase -4%.
For CN1/C(=C\C=C2C(=O)NC(=O)NC2=O)C(C)(C)c2ccccc21 the results were BLM helicase inh-1 2%, WRN helicase inh-1 -9%, ERG Ets-DNA blk 7%, GCN5L2 inh -5%, APEX1 inh 3% and RECQ1 helicase -14%.
Screening COc1cc2c(c(OC)c1OC)-c1ccc(OC)c(=O)cc1[C@@H](NC=O)CC2 returned BLM helicase inh-1 1%, GCN5L2 inh inconclusive, APEX1 inh -4% and RECQ1 helicase -12%.
For CC(C)C[C@H]1C(=O)N2CCC[C@H]2[C@]2(O)O[C@](NC(=O)[C@@H]3C=C4c5cccc6[nH]cc(c56)C[C@H]4N(C)C3)(C(C)C)C(=O)N12 the results were WRN helicase inh-1 -10%, ERG Ets-DNA blk -14%, GCN5L2 inh -27% and APEX1 inh 12%.
Screening Cc1ccc(OCCOc2cccc(C=C3C(=O)NC(=O)NC3=O)c2)c(C)c1 returned BLM helicase inh-1 -6%, WRN helicase inh-1 35µM*, ERG Ets-DNA blk -5%, GCN5L2 inh inconclusive, APEX1 inh 41%, WRN helicase inh-2 inconclusive, TO displacement -23% and BLM helicase inh-2 27µM*.
`COc1cc(C=C2C(=O)NC(=O)NC2=O)ccc1OS(=O)(=O)c1ccccc1[N+](=O)[O-]` gave BLM helicase inh-1 -3%, WRN helicase inh-1 28µM*, ERG Ets-DNA blk -2%, GCN5L2 inh -1%, APEX1 inh 17%, WRN helicase inh-2 -20%, TO displacement -10% and BLM helicase inh-2 -4%.
For N#Cc1c(Oc2cccc(OS(=O)(=O)CCCC(F)(F)F)c2)cccc1C(F)(F)F the results were BLM helicase inh-1 -9%, GCN5L2 inh -10%, APEX1 inh -3% and RECQ1 helicase -14%.
For CCN(CCCl)c1cc(CN(C)C)cc(NC(=O)c2ccc(C(=O)Nc3cc(CN(C)C)cc(N(CC)CCCl)c3)cc2)c1 the results were WRN helicase inh-1 inconclusive, WRN helicase inh-2 22µM*, TO displacement -18% and BLM helicase inh-2 inconclusive.
For CCC(C)N1C(=O)/C(=C\c2cnc(N(C)C)nc2)C(=O)NC1=S (centres undefined) the results were BLM helicase inh-1 -5%, WRN helicase inh-1 50µM*, ERG Ets-DNA blk 42%, GCN5L2 inh -14%, APEX1 inh 1%, RECQ1 helicase -14%, WRN helicase inh-2 -6%, TO displacement 7% and BLM helicase inh-2 -18%.
